# S-ASM inh – Inhibitors of Secretory Acid Sphingomyelinase (S-ASM): qHTS. Potency, µM (titrated, usually from 57.5 µM), inactives show at the highest dose activity change, negative = inhibition, usual class: inhibitors. placental ASM, HMU-PC fluorogenic substrate, 60 min. Sphingomyelin phosphodiesterase (Homo sapiens), P17405. actives 0.006% (n = 340,000); further: potency means the concentration at half of the fitted maximal effect
# Target sequence (P17405 47-631 limits assumed): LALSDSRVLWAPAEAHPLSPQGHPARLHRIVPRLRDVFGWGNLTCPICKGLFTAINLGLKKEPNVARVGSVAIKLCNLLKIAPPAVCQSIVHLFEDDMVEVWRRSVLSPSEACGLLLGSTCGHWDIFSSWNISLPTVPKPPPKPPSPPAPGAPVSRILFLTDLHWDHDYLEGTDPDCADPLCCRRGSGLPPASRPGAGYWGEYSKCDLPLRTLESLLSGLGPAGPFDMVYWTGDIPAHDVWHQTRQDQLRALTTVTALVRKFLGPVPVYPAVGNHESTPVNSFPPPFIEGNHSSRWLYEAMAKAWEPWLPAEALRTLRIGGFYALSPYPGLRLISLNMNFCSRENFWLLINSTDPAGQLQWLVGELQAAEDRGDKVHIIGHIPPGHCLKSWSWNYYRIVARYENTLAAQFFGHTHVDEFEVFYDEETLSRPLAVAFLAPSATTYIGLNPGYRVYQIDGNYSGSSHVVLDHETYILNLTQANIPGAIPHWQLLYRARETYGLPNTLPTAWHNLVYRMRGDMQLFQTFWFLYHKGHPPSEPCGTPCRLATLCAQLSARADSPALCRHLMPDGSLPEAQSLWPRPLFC
#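 Human placenta-derived ASM enzyme was preincubated with compound for 10 minutes at room temperature, then given fluorogenic substrate HMU-PC0 (9 uM final) for 60 minutes at 37 °C; a pH 10 stop preceded fluorescence reading at Ex 386/Em 447 nm.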
# Mito fusion yeast – qHTS Assay for Small Molecule Inhibitors of Mitochondrial Division or Activators of Mitochondrial Fusion; S. cerevisiae fusion-defective mutant growth rescue, CellTiterGlo 48 h; actives 0.23% (n = 320,000); Potency, µM (doses to about 46.1 µM), inactives show at the top dose growth rescue (activation), actives largely listed as activators; further: potency means the concentration at half of the fitted maximal effect; % of control where 0% means no effect; nearly all actives have a fitted effect of over 45% in size
#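 Yeast fusion mutant, YPEG (non-fermentable carbon), compound, 48 h at 37C non-permissive; CellTiterGlo added, 10 min RT, luminescence read. Rescued growth = division inhibition.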
# RGS4 inhibitor – Inhibitors of Regulator of G Protein Signaling (RGS) 4: qHTS; Regulator of G-protein signaling 4 (Homo sapiens), P49798; Transcreener GDP fluorescence polarization, RGS4-accelerated GTP hydrolysis; Potency, µM (titrated, usually from 114 µM), for inactives: at the top dose activity change, negative = inhibition, most hits filed as inhibitors; actives 0.039% (n = 390,000); further: potency means the concentration at half of the fitted maximal effect; on the % scale 0 is the no-effect control and ±100 the full control effect; nearly all actives have a fitted effect of over 75% in size
# Target sequence (P49798 whole entry, looked up): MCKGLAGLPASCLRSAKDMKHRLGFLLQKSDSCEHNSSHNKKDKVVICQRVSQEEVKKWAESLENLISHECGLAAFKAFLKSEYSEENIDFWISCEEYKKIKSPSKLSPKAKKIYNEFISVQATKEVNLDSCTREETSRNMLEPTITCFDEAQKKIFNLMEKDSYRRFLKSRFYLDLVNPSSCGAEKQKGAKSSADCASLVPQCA
#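 MLSMR compounds (23 nl, pin-transferred) preincubated 10 min at room temperature with a 500nM (2x) first reagent, then RGS4 at 900nM (2x) plus Transcreener GDP mix added; fluorescence polarization (620/688 nm) read before and after 90 min at 30 °C.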
# LDHA inh – qHTS assay for inhibitors of human lactate dehydrogenase; L-lactate dehydrogenase A chain (Homo sapiens), P00338; purified LDHA, NADH/diaphorase-resazurin fluorescence; active compounds read low; activity change, % (values are at about 110 or 230 µM); actives 0.15% (n = 480,000); AID 1347041, 2019; in the data active means activity change below about -30%; inconclusive means mostly about -25% to -30%;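 further: plate controls were DMSO wells for no effect and wells without enzyme for full effect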
#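 Enzyme activity of human lactate dehydrogenase 5 (2 nM; 0.06 mM NADH, 0.2 mM pyruvate, 5 min, RT) is measured via a resazurin/diaphorase fluorescence readout of residual NADH.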
# ClpP mod – qHTS Assay for Activators of ClpP. purified B. subtilis ClpP, FRET peptide cleavage, 20 min. Potency, µM (series often up to 57.5 µM), for inactives: at the highest dose activity change, negative = active. actives 1.9% (n = 340,000). ATP-dependent Clp protease proteolytic subunit (Bacillus subtilis (strain 168)), P80244; active means well fitted falling curve with a large enough effect; inconclusive means small, poorly fitted or top-dose-only effect; inactive means no such curve, though single readings can be large or run the other way; further: potency means the concentration at half of the fitted maximal effect; the source files actives as falling curves though it sought activators and does not explain the sign; nearly all actives have a fitted effect of over 65% in size
#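 Purified B. subtilis ClpP, 10 microg/mL final in Tris/HCl pH8 with KCl, BSA, glycerol and Tween-20, cleaved an Abz/nitrotyrosine-quenched decapeptide. Fluorescence (ex 320, em 430) was read at 0 and 20 min at room temperature. Delta was normalized to 5.8 microM ADEP and DMSO/no-enzyme controls.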
# mIDH1 inhibitor – qHTS for Inhibitors of mutant isocitrate dehydrogenase 1 (IDH1): qHTS. AID 602179, 2012. actives 0.093% (n = 390,000). Isocitrate dehydrogenase [NADP] cytoplasmic (Homo sapiens), O75874. IDH1-R132H enzyme, NADPH consumption, diaphorase/resazurin fluorescence. Potency, µM (series often up to 76.6 µM), inactives show top-dose activity change, negative = inhibition, hits mostly inhibitors; further: potency means the concentration at half of the fitted maximal effect; on the % scale 0 is the no-effect control and ±100 the full control effect; nearly all actives have a fitted effect of over 65% in size
#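 IDH1-R132H (0.5 ug/mL) preincubated 30 min with compound, then NADPH (0.016 mM) and alpha-KG (2 mM) added; 80 min at RT, pH 7.5. Remaining NADPH coupled via diaphorase/resazurin to fluorescence (540/590 nm); concentration-response curves normalized to no-enzyme control.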
# * hit, by the source's call; i = inactive; ? = inconclusive; . = not tested or not shown; ! = not active in a repeat; [ ] = remark or other dose. Shown is part of a subset that was picked to be rich in hits. Unless noted, the call rests on the fitted dose curve; in most records, active means well fitted curve in the direction sought with a large enough effect; inconclusive means small, poorly fitted or top-dose-only effect, or another doubt; inactive means no such curve, though single readings can be large; an effect the other way counts as inactive or inconclusive.
SMILES,S-ASM inh,Mito fusion yeast,RGS4 inhibitor,LDHA inh,ClpP mod,mIDH1 inhibitor
O=C(NC1CCCCC1)c1ccc2c3c(cccc13)CC2,.,.,.,-1.7,.,.
Cc1cc2ccccc2n1CC(=O)NC1CCCCC1,.,.,.,-5.6,.,.
COc1ccccc1NC(C)=[N+](C)CCNS(=O)(=O)c1ccc(Cl)cc1,0.6%,-2.9%,-14.4%,-73.7*,-0.1%,-3.0%
O=C(O)c1ccc(-n2cccc2/C=C2\SC(=O)N(Cc3ccc(Cl)c(Cl)c3)C2=O)cc1,.,.,.,-2.1,.,.
O=[N+]([O-])c1ccc(C(O)C[n+]2ccccc2)cc1 (stereo not drawn),-0.2%,0.2%,1.9%,-30.1*,-2.5%,-2.2%
CCOc1cc(/C=C/c2nc3ccccc3o2)ccc1OC,.,.,.,10.1,.,.
Cc1sc(N)c(C#N)c1C,6.7%,-1.3%,-13.8%,-0.2,14.1µM*,3.9%
O=C(CCCc1c[nH]c2ccccc12)NCCC12CC3CC(CC(C3)C1)C2,.,.,.,7.9,.,.
CCC12CN(CC#N)CC(CC)(CN(CC#N)C1)C2=O,.,.,.,7.3,.,.
O=C(Nc1cccc(Cl)c1)c1cc(N=Nc2ccc([N+](=O)[O-])cc2Cl)ccc1O,-7.3%,-4.1%,4.0%,-46.3*,-5.2%,-0.6%
C=C1CSc2nc(=O)c3c(C)c(C)sc3n21,-1.9%,-0.3%,7.8%,-1.9,15.8µM*,2.2%
COc1ccc(OC)c(S(=O)(=O)Nc2ccc(-c3ccc(N4CCOCC4)nn3)cc2)c1,.,.,.,10.9,.,.
N#Cc1ccc(C(=O)NC2CCC(C(F)(F)F)CC2)cc1 (stereo not drawn),.,.,.,4.7,.,.
CCn1c(=O)c(=O)[nH]c2cc(C(=O)NC3CCCc4ccccc43)ccc21 (stereo not drawn),-2.0%,-5.5%,-7.2%,8.6,31.6µM*,-0.1%
Cc1ccc2c(c1)[nH]c1c(=O)n(CCCN3CCOCC3)cnc12,5.0%,0.8%,-34.8%,-4.1,28.2µM*,2.4%
Cc1cccc(-c2nnc(-c3ccc(N)cc3)o2)c1,121.0%,14.4%,-24.3%,1.2,28.2µM*,7.0%
CS(=O)Cc1cccc(C(=O)O)c1 (stereo not drawn),.,.,.,12.8,.,.
CCOc1ccc2nc(NCCNC(=O)CC)c(C#N)cc2c1,i,5.0%,-27.9%,12.1,?,6.1%
CCN(CC(=O)Nc1ccccc1C(F)(F)F)C(=O)CCc1nc2sc3c(c2c(=O)[nH]1)CCCC3,.,-13.0%,-7.1%,-9.7,15.8µM*,1.1%
Cc1cccc(-n2cnc(C(=O)N3CCN(C)CC3)c2)n1,4.2%,4.2%,-7.5%,-3.7,0.8%,-0.4%
CN1c2ccccc2C(C)(C)C12C=Nc1c(cc(N3CCOCC3)c3ccccc13)O2 (stereo not drawn),4.5%,-6.4%,-15.0%,30.3,28.2µM*,16.7%
COCCn1ccc2c(OCC(=O)NCc3ccc(C)cc3)cccc2c1=O,-1.6%,-3.9%,-25.0%,-3.9,28.2µM*,-2.0%
COc1ccc(C(=O)N(C)CCCNC(=O)c2nc3ccccc3c(=O)[nH]2)cc1OC,.,.,.,6.4,.,.
CCc1nc(C)ccc1OCC(=O)NCCCN(C)C,1.1%,4.4%,-17.6%,-32.8*,1.8%,0.0%
CCN1CCN(CCOCCOc2ccccc2)CC1,-0.6%,-1.5%,-15.2%,-30.5*,-1.4%,-12.5%
SMILES,S-ASM inh,Mito fusion yeast,RGS4 inhibitor,LDHA inh,ClpP mod,mIDH1 inhibitor
CCCN1CCC(=NNc2ccc(S(=O)(=O)N(CC)CC)cc2[N+](=O)[O-])CC1,-15.2%,-1.0%,-19.5%,-11.2,.,-1.3%
COc1ccc(CNC(=O)C2CCCN(S(=O)(=O)N3CC(C)CC(C)C3)C2)c(OC)c1 (stereo not drawn),-0.2%,11.2µM*,48.6%,-17.3,-2.2%,0.0%
CCCCn1nc(C)c2c(C(F)(F)F)cc(-c3ccc(Br)cc3)nc21,.,.,.,-1.4,.,.
Cc1ccc2cc(C#N)c(NCCNC(=O)C3CC3)nc2c1C,265.5%,1.2%,-21.0%,-15.2,35.5µM*,4.8%
CS(=O)(=O)c1ccc(C(=O)OCc2c(F)c(F)c(F)c(F)c2F)cc1,.,.,.,-3.4,.,.
CCOC(=O)c1nc2cc3n(c(CC(C)C)c-2c1C)CC(C)=C3C,69.2%,-1.1%,?,4.5,28.2µM*,-0.7%
CC(C)Cn1cc(/C=C2\SC(=O)N(C(C)C)C2=O)c2ccccc21,.,.,.,-0.5,.,.
Cc1ccccc1NC(=O)C1CC(=O)N(c2ccc3c4c(cccc24)CC3)C1 (stereo not drawn),-1.4%,-4.8%,7.2%,-1.1,-2.2%,1.3%
Cc1[nH]c2ccc(C(=O)NCCOc3ccccc3)cc2c1C,.,.,.,-12.1,.,.
CC(Oc1ccccc1Cl)C(=O)Nc1cc(-c2ccc(F)c(F)c2)no1 (stereo not drawn),.,.,.,-0.7,.,.
COc1ccccc1NC(=O)Cc1cccc2ccccc12,-2.7%,4.0%,-22.6%,-2.3,.,5.6%
CC1CCCC(C)N1Cc1cn2ccccc2n1 (stereo not drawn),-2.1%,-7.4%,18.0%,1.3,17.8µM*,6.3%
O=C(COC(=O)c1ccccc1NCCO)NCCc1ccccc1,i,-3.8%,-12.4%,-2.8,14.1µM*,6.4%
CCCSC1=C(C#N)C(c2cccnc2)C(C(=O)OCC)=C(c2ccccc2)N1 (stereo not drawn),1.8%,7.8%,-15.7%,-2.6,-3.2%,?
C[C@]12CC[C@@H]3c4ccc(O)cc4CC[C@H]3[C@@H]1CC[C@@H]2O,2.3%,23.1µM*!,15.8%[56.9 µM],-3.9,-0.8%,-10.5%
COc1ccc(CC(=O)Nc2oc(-c3ccccc3)c(-c3ccccc3)c2C#N)cc1OC,-10.1%,-6.3%,-0.8%,-6.5,31.6µM*,7.1%
O=C(c1cccc(S(=O)(=O)N2CCN(c3ccc(F)cc3)CC2)c1)N1CCCCCCC1,-3.3%,15.8µM*,-20.9%,-3.4,1.1%,4.1%
O=[N+]([O-])c1cccc(-c2nc(NCc3ccccc3)c3ccccc3n2)c1,8.7%,3.16µM*,-9.2%,1.2,-0.5%,1.2%
CCn1c(SCC(=O)N2CCc3ccccc32)nnc1-c1ccncc1,0.3%,-1.6%,17.9%,-38.6*,-2.7%,9.8%
c1ccc(C(Sc2ncccn2)c2ccccc2)cc1,.,.,.,5.0,.,.
COc1cccc(N2CCN(S(=O)(=O)c3cc4c(cc3C)N(C)CCO4)CC2)c1,-2.2%,2.9%,5.8%,0.6,?,-3.9%
Cc1cccc(N/C(N)=N/c2nc(C)cc(C)n2)c1,-1.7%,0.3%,16.9%[11.4 µM],11.2,31.6µM*,-3.4%
